Assays:
Experiment in all cases: DAPPL (digital affinity profiling via proximity ligation, sequencing); 10 mM Tris-HCl pH 7.5, 50 mM NaCl, 1 mM DTT, 4% glycerol, room temperature, 30 min; GST-TFs on glutathione beads, 16-mer random dsDNA library, 0.1% formaldehyde crosslink after washing; high values mean tight binding
Details in all cases: protein: recombinant; tags: N-terminal GST; dsDNA, one strand shown
ETV1 = ETV1 (Homo sapiens, UniProt P50549 1-477)
Outline: (§1)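 Human transcription factors carrying a GST fusion were produced in yeast, bound to glutathione beads, tagged with DNA barcodes and pooled together with a tag-only sample. Each pool was held with 200 nmole of a random double-stranded 16-mer DNA library in Tris/NaCl/DTT/glycerol buffer for 30 min at room temperature, then washed, crosslinked in 0.1% formaldehyde, proximity-ligated with BsaI/T4 ligase (1 h, 37 °C), PCR-amplified and sequenced on an Illumina NextSeq500. Binding signal is the read frequency of each hexamer for a given factor divided by its frequency in the tag-only sample.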

ERF = target: T1, ERF (Homo sapiens, UniProt P50548 1-548)
T1 sequence: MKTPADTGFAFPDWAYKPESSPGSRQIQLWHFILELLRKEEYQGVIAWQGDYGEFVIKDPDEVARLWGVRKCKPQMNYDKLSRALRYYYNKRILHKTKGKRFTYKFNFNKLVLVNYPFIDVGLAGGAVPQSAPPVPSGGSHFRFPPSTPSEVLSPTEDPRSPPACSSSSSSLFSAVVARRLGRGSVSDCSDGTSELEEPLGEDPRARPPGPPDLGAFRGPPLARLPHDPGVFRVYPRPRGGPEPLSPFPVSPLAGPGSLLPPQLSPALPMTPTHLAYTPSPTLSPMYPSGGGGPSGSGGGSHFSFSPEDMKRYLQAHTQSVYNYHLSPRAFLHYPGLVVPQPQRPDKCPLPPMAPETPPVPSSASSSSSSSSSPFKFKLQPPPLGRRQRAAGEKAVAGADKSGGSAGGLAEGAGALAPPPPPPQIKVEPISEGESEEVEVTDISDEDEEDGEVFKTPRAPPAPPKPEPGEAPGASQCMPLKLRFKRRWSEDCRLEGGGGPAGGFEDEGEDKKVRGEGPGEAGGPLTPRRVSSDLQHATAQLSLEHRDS
Outline: as §1

ETV3L = target: T2, ETV3L (Homo sapiens, UniProt Q6ZN32 1-361)
T2 sequence: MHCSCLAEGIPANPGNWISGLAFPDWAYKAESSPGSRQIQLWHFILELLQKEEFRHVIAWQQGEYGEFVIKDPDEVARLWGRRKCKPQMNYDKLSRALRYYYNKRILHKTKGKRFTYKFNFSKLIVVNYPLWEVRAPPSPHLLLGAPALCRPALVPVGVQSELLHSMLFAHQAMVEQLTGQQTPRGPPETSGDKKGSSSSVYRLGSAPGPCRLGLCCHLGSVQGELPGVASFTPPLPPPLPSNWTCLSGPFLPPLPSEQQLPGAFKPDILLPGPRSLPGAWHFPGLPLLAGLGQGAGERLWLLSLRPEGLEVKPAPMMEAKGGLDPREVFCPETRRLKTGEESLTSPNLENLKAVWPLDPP
Outline: as §1

ETS2 = target: T3, ETS2 (Homo sapiens, UniProt P15036 1-469)
T3 sequence: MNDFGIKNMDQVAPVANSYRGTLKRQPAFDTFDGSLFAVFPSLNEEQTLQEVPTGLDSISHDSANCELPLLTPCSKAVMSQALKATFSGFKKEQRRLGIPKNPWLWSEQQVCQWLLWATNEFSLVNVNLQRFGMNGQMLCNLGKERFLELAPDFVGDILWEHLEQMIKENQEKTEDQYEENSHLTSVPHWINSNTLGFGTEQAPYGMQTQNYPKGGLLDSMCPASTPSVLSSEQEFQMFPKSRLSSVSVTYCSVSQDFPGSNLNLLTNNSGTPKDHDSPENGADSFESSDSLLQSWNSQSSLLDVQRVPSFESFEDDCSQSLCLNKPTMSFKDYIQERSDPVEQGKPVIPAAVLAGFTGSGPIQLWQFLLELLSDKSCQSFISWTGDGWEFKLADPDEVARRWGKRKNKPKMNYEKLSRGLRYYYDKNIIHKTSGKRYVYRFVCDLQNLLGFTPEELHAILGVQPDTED
Outline: as §1

SPDEF = target: T4, SPDEF (Homo sapiens, UniProt O95238 1-335)
T4 sequence: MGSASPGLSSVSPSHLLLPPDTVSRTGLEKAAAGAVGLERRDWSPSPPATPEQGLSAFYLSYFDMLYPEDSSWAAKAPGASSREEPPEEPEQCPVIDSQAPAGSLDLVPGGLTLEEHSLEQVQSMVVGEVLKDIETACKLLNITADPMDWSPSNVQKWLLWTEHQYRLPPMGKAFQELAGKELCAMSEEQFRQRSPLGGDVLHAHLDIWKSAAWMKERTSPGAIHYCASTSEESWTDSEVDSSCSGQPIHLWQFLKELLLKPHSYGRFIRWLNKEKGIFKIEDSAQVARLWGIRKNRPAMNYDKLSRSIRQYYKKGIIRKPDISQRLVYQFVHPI
Outline: as §1

ETV7 = target: T5, ETV7 (Homo sapiens, UniProt Q9Y603 1-341)
T5 sequence: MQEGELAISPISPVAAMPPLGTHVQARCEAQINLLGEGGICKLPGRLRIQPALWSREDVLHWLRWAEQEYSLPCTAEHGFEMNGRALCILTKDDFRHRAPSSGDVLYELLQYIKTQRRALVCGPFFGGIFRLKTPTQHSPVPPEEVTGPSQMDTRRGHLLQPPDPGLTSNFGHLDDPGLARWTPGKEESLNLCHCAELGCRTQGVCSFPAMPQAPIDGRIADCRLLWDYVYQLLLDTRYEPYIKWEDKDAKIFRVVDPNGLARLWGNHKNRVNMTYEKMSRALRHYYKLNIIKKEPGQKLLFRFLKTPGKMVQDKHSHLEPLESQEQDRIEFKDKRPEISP
Outline: as §1

ELF5 = target: T6, ELF5 (Homo sapiens, UniProt Q9UKW6-2 1-255)
T6 sequence: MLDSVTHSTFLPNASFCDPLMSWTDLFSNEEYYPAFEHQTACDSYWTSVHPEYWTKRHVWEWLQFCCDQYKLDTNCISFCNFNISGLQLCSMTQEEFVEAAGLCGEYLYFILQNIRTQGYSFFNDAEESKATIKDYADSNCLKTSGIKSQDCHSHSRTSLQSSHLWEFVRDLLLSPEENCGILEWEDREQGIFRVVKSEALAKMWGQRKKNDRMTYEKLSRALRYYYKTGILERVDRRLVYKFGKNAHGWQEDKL
Outline: as §1

ETV3 = target: T7, ETV3 (Homo sapiens, UniProt P41162-2 1-143)
T7 sequence: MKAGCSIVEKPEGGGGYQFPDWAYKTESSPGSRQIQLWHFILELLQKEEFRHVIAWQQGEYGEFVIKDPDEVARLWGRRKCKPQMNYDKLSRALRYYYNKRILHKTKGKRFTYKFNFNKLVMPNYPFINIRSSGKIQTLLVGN
Outline: as §1

ETV6 = ETV6 (Homo sapiens, UniProt P41212 1-452)
ETV6, sequence (P41212 whole entry): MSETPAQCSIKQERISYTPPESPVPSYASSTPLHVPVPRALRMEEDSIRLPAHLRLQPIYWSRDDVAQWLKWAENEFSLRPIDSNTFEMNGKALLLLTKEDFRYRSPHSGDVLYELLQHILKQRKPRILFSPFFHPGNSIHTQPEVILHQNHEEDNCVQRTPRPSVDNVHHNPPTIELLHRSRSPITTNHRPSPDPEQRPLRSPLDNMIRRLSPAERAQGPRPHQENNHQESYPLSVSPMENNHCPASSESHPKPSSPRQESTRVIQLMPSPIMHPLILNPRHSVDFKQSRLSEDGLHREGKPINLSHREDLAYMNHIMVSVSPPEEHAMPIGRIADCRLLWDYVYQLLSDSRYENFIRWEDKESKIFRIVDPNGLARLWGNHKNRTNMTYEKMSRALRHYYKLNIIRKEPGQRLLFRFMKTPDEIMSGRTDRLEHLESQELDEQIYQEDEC
Outline: as §1

ETV1, sequence (P50549 whole entry, the tested form may be a part): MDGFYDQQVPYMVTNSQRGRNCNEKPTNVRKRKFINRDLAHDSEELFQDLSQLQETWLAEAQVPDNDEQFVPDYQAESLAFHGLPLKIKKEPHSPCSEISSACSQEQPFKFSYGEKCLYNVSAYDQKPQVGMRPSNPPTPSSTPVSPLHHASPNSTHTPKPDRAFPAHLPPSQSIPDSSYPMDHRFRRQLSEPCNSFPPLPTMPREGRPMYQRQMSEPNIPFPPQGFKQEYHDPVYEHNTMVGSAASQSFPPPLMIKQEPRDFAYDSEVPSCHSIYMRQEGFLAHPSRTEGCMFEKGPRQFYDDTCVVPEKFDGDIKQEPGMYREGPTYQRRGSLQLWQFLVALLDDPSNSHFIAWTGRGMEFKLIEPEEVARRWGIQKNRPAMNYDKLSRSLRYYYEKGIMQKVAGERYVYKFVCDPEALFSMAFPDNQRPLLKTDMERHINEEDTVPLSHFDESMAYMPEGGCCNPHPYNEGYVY

Sequence: TACTAT
- binding signal (ETV1): 1.28 fold enrichment (6-mer frequency, TF over GST control)
- binding signal (ERF): 1.38 fold enrichment (6-mer frequency, TF over GST control)
- binding signal (ETV3L): 1.25 fold enrichment (6-mer frequency, TF over GST control)
- binding signal (ETS2): 1.37 fold enrichment (6-mer frequency, TF over GST control)
- binding signal (SPDEF): 1.37 fold enrichment (6-mer frequency, TF over GST control)
- binding signal (ETV7): 1.35 fold enrichment (6-mer frequency, TF over GST control)
- binding signal (ELF5): 1.27 fold enrichment (6-mer frequency, TF over GST control)
- binding signal (ETV3): 1.36 fold enrichment (6-mer frequency, TF over GST control)
- binding signal (ETV6): 1.39 fold enrichment (6-mer frequency, TF over GST control)

Reference: PMC7862700, “An all-to-all approach to the identification of sequence-specific readers for epigenetic DNA modifications on cytosine”
